Only some compounds are listed: those with a hit (about 21% of all), similar ones and a draw of the others.
NS1 function inh = influenza NS1 inhibition; Potency, µM (doses to about 46.1 µM), without a hit: top-dose activity, positive = more growth; 270,000 compounds, 0.4% hits; also: potency is read from the fitted curve at half-maximal effect; actives are rising curves; nearly all actives have a fitted effect of over 50% in size
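S. cerevisiae expressing influenza A NS1, grown in glucose, washed, then diluted 1:100 into pH 6.0 -URA galactose medium with 23 nl compound. Growth recovery read as OD600; NS1-free strain serves as control.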
Pf growth 96h = inhibits malaria parasite growth, 96 h; Potency, µM (highest dose often 28.7 µM), inactives show at the top dose activity change, negative = inhibition, hits mostly inhibitors; AID 504834; 320,000 compounds, 6.9% hits; P. falciparum luciferase reporter growth, 96 h; active = well fitted inhibition curve with a large enough effect; inconclusive = small, poorly fitted or top-dose-only effect, or another doubt; inactive = no such curve, though single readings can be large or run the other way; also: potency is read from the fitted curve at half-maximal effect; % is scaled to controls: 0 for no effect and ±100 for the full control effect
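Two-generation exposure (96 h) targets delayed-death phenotype. Reporter parasites carrying integrated firefly luciferase, in red cells at 2% hematocrit and 0.05% parasitemia final, kept at 37 C, 5% CO2; luminescence loss indicates inhibition.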
Shiga toxin inh = inhibitors of Shiga toxin in Vero cells; inhibition, % at 38.7 µM; 290,000 compounds, 9.2% hits; Vero cells, Shiga toxin protein synthesis inhibition reporter; in the data active = inhibition mostly above about 28%, no sharp cut-off; inactive = mostly below about 43%; also: 0% is about no effect
Pf growth 48h = inhibits P. falciparum growth in the first generation, 48 h. AID 504832. P. falciparum luciferase growth in erythrocytes, 48 h. Potency, µM (doses to about 28.7 µM), for the others: top-dose activity change, negative = inhibition, most hits filed as inhibitors. 310,000 compounds, 5.9% hits; active = well fitted inhibition curve with a large enough effect; inconclusive = small, poorly fitted or top-dose-only effect, or another doubt; inactive = no such curve, though single readings can be large or run the other way; also: potency is read from the fitted curve at half-maximal effect; % is scaled to controls: 0 for no effect and ±100 for the full control effect
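Luminescence readout; reporter = integrated firefly luciferase in P. falciparum. RBC culture at 2% hematocrit, 0.1% parasitemia final, 37 C/5% CO2; decreased signal taken as growth inhibition.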
SARS PLP yeast = SARS-CoV PLP inhibition in yeast; S. cerevisiae expressing SARS-CoV PLpro, growth rescue; Potency, µM (highest dose often 32.9 µM), for inactives: at the top dose activity, positive = growth rescue, actives largely listed as activators; 330,000 compounds, 0.19% hits; also: potency is read from the fitted curve at half-maximal effect; 0% is about no effect; nearly all actives have a fitted effect of over 55% in size
Cycloheximide cs = counter-screen hit for Shiga toxin inhibitors, cycloheximide | AID 2314 | cell reporter, cycloheximide protein synthesis inhibition counterscreen | 300,000 compounds, 12% hits | max response, %; in the data active = max response mostly above about 13%, no sharp cut-off; inactive = mostly below about 14%; also: read at 38.3 µM for the half of the compounds with a filed dose; 0% is about no effect
The depositor's hits bear a star; ? = inconclusive; / = not tested or not shown; [ ] = dose if it differs, or a comment. Unless noted, calls follow the shape of the full dose curve.

SMILES | NS1 function inh | Pf growth 96h | Shiga toxin inh | Pf growth 48h | SARS PLP yeast | Cycloheximide cs
CC1(C)N=C(N)NC(Nc2ccccc2Cl)=N1 | / | 31% | 6 | -34% | / | 8
Cc1ccc2c(c1)S/C(=C\c1cccc[n+]1C)N2CCO | 4% | -9% | -4 | 3.3µM* | -2% | -2
CC(C)COP(=O)(CNC(=O)CN1C(=O)c2ccccc2S1(=O)=O)OCC(C)C | -4% | -12% | 5 | -10% | 3% | -2
CCCc1cc(=O)n2nc(N3CCC(C(=O)Nc4cccc(C(C)=O)c4)CC3)sc2n1 | 2% | -19% | -2 | -18% | 1% | -3
O=C(c1ccccc1)[C@@H]1[C@@H](C(=O)c2ccc(F)cc2)[C@@]2(C(=O)Nc3ccccc32)[C@H]2c3ccccc3C=CN12 | 27% | ? | 10 | 15µM* | 20% | 7
CC1Sc2ccc(S(=O)(=O)NCc3ccccc3)cc2NC1=O (stereo not drawn) | -2% | 13µM* | 13 | -2% | 3% | 2
O=C(Nc1nc(-c2ccccc2)cs1)NC1CCCCC1 | 6% | 8% | 48* | 5% | -29% | 34*
CC(C)n1ncc(N2CCOCC2)c(Cl)c1=O | 7% | 66% | 8 | 39% | 0% | 14*
CC12CC3CC(C)(C1)CC(C(=O)NCc1ccco1)(C3)C2 | 0% | 5% | 5 | 0% | -4% | -1
Cc1ccc(NC(=O)COC(=O)c2ccco2)cc1C | / | -10% | / | -5% | -6% | /
CCCC(=O)N1CCN(c2nc3ccc(Br)cc3s2)CC1 | -16% | -9% | 46* | 22% | -10% | 44*
COc1cc(C(C)=O)ccc1OCC(O)CNCC(O)c1ccccc1 (stereo not drawn) | 0% | -8% | -5 | / | 2% | 3
CCCCc1nc2ccccc2c(N)c1CCC (tested in a mixture with another compound) | -23% | ? | -1 | 9.3µM* | -25% | -3
CCCC1O[C@@H]2CC3C4CCC5=CC(=O)C=C[C@]5(C)C4C(OC(C)=O)C[C@]3(C)[C@]2(C(=O)COC(C)=O)O1 (stereo partly drawn) | -1% | 1.2µM* | -3 | 9.3µM* | -9% | -2
Cc1cc(C)c(NC(=O)CSc2nnc(-c3ccncc3)n2Cc2ccco2)c(Cl)c1 | 16% | ? | -8 | ? | 11% | 3
Cc1c(/C=N\NC(=O)C2COc3ccccc3O2)c2ccccc2n1C (stereo not drawn) | -38% | ? | -10 | -13% | -32% | -1
COc1ccc(-c2cc(C(F)(F)F)n3nc(C(=O)NCCCn4ccnc4)cc3n2)cc1 | 6% | -4% | 14 | / | 8% | 23*
O=C(C1CCC(=O)N(C2CCCC2)C1)N1CCN(Cc2cccc(Cl)c2)CC1 (stereo not drawn) | -1% | 23% | -5 | -16% | 3% | -2
CCSc1ccccc1-c1nc(-c2ccncc2)no1 | -134% | 0% | 35 | ? | -10% | 26*
COc1cccc2cc(C(=O)NCCc3ccccc3)oc12 | 3% | 32% | -22 | 8.3µM* | 6% | -9
COc1ccccc1CC(=O)N1CCCc2cc(C)ccc21 | -8% | 321% | 10 | 9% | -1% | 3
CC(C)Cn1[nH]c2c3c(ccc2c1=O)C(=O)c1ccccc1C3=O | 2% | ? | 61 | 10µM* | -10% | 27*
COc1ccc(CN(CCO)CCO)cc1[N+](=O)[O-] | 6% | 34% | -11 | 9% | 9% | -3
COc1ccc(CCNC(=O)c2ccc3c(c2)OCCO3)cc1 | / | 203% | 84* | 112% | -1% | 35*
COc1ccc(/C=N/NC(=O)c2ccco2)cc1Cn1nc(C)c([N+](=O)[O-])c1C | / | 0% | -10 | ? | 1% | 9
SMILES | NS1 function inh | Pf growth 96h | Shiga toxin inh | Pf growth 48h | SARS PLP yeast | Cycloheximide cs
COc1ccc(C(=O)NNC(=O)c2snnc2C)cc1 | 3% | -10% | 42* | 13% | 0% | 17
O=C(N/N=C/c1ccc(N2CCOCC2)s1)c1ccccc1Br | / | ? | 54 | 4% | 1% | 17
CSc1nc(C)cc(Oc2ccccc2)n1 | 7% | 61%[5.75 µM] | -12 | -11% | 0% | 10
O=C(NCC1CCCO1)C(=Cc1cccc([N+](=O)[O-])c1)C(=O)NCC1CCCO1 (stereo not drawn) | -3% | 13µM* | 37 | ? | -3% | 9
NC1=NC(=O)/C(=C/c2c(OS(=O)(=O)c3ccc(Cl)cc3)ccc3ccccc23)S1 | ? | 45% | 21 | -1% | -6% | -6
Nc1cc(N)nc(SCC(=O)c2ccccc2)n1 | 10% | ? | 12 | 19% | 1% | 40*
O=c1c2ccccc2nc(/C=C/c2cccnc2)n1CCc1ccccc1 | -44% | ? | -2 | ? | -4% | -2
CCC1=NN(C(=O)C(=O)Nc2ccc(Br)cc2)C(O)(C(F)(F)F)C1 (stereo not drawn) | / | -21% | 12 | ? | ? | -3
COc1ccc2nc(NC(=O)C3CCCN(S(=O)(=O)c4c(C)noc4C)C3)sc2c1 (stereo not drawn) | -31% | 48% | 13 | ? | -3% | -3
CCN(CCCNC(=O)C1CCC(=O)N1C(C)C)c1cccc(C)c1 (stereo not drawn) | 10% | 13% | -18 | / | 5% | 4
CC(=O)OC[C@H]1O[C@H](CCO/N=C(\C)CCN2CCCc3nc(C)c(C)cc32)C=C[C@@H]1OC(C)=O | 3% | ? | -13 | ? | 0% | -3
CCC(C)(C)n1nnnc1C(c1cc2cccc(C)c2[nH]c1=O)N1CCN(C(=O)c2ccco2)CC1 (stereo not drawn) | -3% | 58% | -16 | 1.2µM* | 8% | -2
CC(=O)Nc1ccc(OCc2nnc(-c3ccccc3)o2)cc1 | -9% | 3.7µM* | 8 | 28% | -10% | -3
O=C1CCCN1c1ccc(N2CCCC2=O)cc1 | -2% | 2.1µM* | -4 | 14% | 0% | -1
CCCCCCSc1ccc([C@@H]2[C@H]3C(=O)N(C)C(=O)[C@H]3[C@]3(C(=O)OC)CCCCN23)cc1 | / | 12µM* | / | 13µM* | 1% | /
CC(C)(C)c1ccc2c(c1)C(=O)c1ccccc1C2=O | -9% | 355% | 77* | 274% | -24% | 32*
CCc1nc2c(cnn2-c2ccc(F)cc2)c(=O)n1-c1ccc(N2CCC(C)CC2)cc1 | 3% | 3.3µM* | -11 | / | -2% | -4
CCCS(=O)(=O)Nc1cccc(-c2nc3cccnc3s2)c1 | -3% | 12% | 57* | 24% | -1% | 28*
O=C(NCC1COc2ccccc2O1)c1cccc(S(=O)(=O)N2CCN(c3ccccc3)CC2)c1 (stereo not drawn) | / | ? | / | ? | -1% | /
CC(=O)Nc1ccc(C(=O)N/C(=C/c2ccccc2)C(=O)Nc2cccc(C(=O)O)c2)cc1 | 2% | 20% | 1 | 3% | -1% | -3
CCC(=O)N1c2ccc(S(=O)(=O)NCc3ccccc3)cc2CC1C (stereo not drawn) | 5% | 36% | 19 | 25% | 5% | 36*
COc1ccc(NC(=O)CSCC(=O)N2c3ccccc3CCc3ccccc32)cc1 | 2% | ? | -13 | ? | -19% | 1

Screening results (PubChem)
